# The source made the active and inactive calls. Unless noted, calls follow the shape of the dose curve; as a rule, active = well fitted curve in the direction sought with a large enough effect in the repeat runs; inconclusive = weak or mixed curves; inactive = no such curve, though single readings can be large; an effect the other way counts as inactive or inconclusive.
# Assays:
# [1] = qHTS assay to identify small molecule antagonists of the thyroid receptor (TR) signaling pathway - cell viability counter screen (AID 743064); also: nearly all actives have a fitted effect of over 50% in size; also: potency is read from the fitted curve at half-maximal effect
# Summary of the method: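 GH3.TRE-Luc rat pituitary cells dosed after 4 hr plating, co-stimulated with T3 at 1 nM final, incubated 23.5 h at 37 C. Viability measured in the same wells by CellTiter-Fluor fluorescence after 30 min further at 37 C.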
# [2] = qHTS assay to identify small molecule antagonists of the thyroid receptor (TR) signaling pathway (AID 743065); also: potency is read from the fitted curve at half-maximal effect; nearly all actives have a fitted effect of over 55% in size
# Summary of the method: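 Antagonism measured as loss of luciferase signal in GH3 cells stably carrying a TRE-luciferase reporter, co-treated with compound and T3 (1 nM final) for 23.5 h at 37 C. Viability was read in the same well by CellTiter-Fluor.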
# Aromatase (Homo sapiens) = Aromatase (Homo sapiens) (UniProt P11511); experiment: qHTS assay to identify aromatase inhibitors (AID 743083); also: nearly all actives have a fitted effect of over 55% in size; also: potency is read from the fitted curve at half-maximal effect
# [3] = qHTS assay to identify small molecule antagonists of the estrogen receptor alpha (ER-alpha) signaling pathway - cell viability counter screen (AID 743074; calls by dose curve;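 also: HEK293 cells carrying ER-alpha-UAS-bla reporter stimulated with 17beta-estradiol; nearly all actives have a fitted effect of over 45% in size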; also: potency is read from the fitted curve at half-maximal effect)
# [4] = qHTS assay to identify small molecule antagonists of the estrogen receptor alpha (ER-alpha) signaling pathway using the BG1 cell line (AID 743080; calls by dose curve;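 also: BG1 cells stimulated with 17beta-estradiol alongside compound; nearly all actives have a fitted effect of over 25% in size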; also: potency is read from the fitted curve at half-maximal effect)
# Summary of the method: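 BG1-Luc-4E2 cells (endogenous full-length ER-alpha, stable 4×ERE-luciferase) were starved 5 days in phenol-red-free medium with 10% charcoal-stripped FBS, plated 24 h, then given compound plus 17beta-estradiol for 21.5 h at 37 C; ONE-Glo luminescence read after 30 min.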
# [5] = molecular target: Estrogen receptor (Homo sapiens) (UniProt P03372); experiment: qHTS assay to identify small molecule agonists of the estrogen receptor alpha (ER-alpha) signaling pathway (AID 743075; calls by dose curve;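 also: HEK293 GripTite cells with ER-alpha and UAS-driven beta-lactamase reporter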; also: potency is read from the fitted curve at half-maximal effect)
# [6] = molecular target: Estrogen receptor (Homo sapiens) (UniProt P03372); experiment: qHTS assay to identify small molecule agonists of the estrogen receptor alpha (ER-alpha) signaling pathway using the BG1 cell line (AID 743079); details: BG1Luc4E2 cells, ERE-luciferase agonist, 22 h; activation: at 70.3 µM (top of the series); also: nearly all actives have a fitted effect of over 20% in size
# [7] = qHTS assay to identify small molecule antagonists of the estrogen receptor alpha (ER-alpha) signaling pathway using the BG1 cell line - cell viability counter screen (AID 743081);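 also: compound given together with 17beta-estradiol as the ER stimulus; nearly all actives have a fitted effect of over 45% in size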; also: potency is read from the fitted curve at half-maximal effect
# [8] = test system: thyroid hormone receptor (rat, GH3 cells); experiment: qHTS assay to identify small molecule agonists of the thyroid receptor (TR) signaling pathway (AID 743066; calls by dose curve)
# [9] = molecular target: Estrogen receptor (Homo sapiens) (UniProt P03372); experiment: qHTS assay to identify small molecule antagonists of the estrogen receptor alpha (ER-alpha) signaling pathway (AID 743069; active = well fitted curve in the direction sought with a large enough effect in the signal ratio in the repeat runs, not every such curve was filed as active; inconclusive = weak or mixed curves, or effect the other way; inactive = no such curve, though single readings can be large or run the other way; the % refers to the signal ratio)
# Summary of the method: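 Antagonist mode: compounds in DMSO were co-added with 17beta-estradiol to ER-alpha-bla HEK293 cells (2% charcoal-stripped serum) and left 18 h at 37C. Reporter inhibition was measured as FRET fluorescence after 2 h LiveBLAzer substrate at room temperature.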
# Chain of Aromatase (Homo sapiens) (P11511 whole entry, looked up): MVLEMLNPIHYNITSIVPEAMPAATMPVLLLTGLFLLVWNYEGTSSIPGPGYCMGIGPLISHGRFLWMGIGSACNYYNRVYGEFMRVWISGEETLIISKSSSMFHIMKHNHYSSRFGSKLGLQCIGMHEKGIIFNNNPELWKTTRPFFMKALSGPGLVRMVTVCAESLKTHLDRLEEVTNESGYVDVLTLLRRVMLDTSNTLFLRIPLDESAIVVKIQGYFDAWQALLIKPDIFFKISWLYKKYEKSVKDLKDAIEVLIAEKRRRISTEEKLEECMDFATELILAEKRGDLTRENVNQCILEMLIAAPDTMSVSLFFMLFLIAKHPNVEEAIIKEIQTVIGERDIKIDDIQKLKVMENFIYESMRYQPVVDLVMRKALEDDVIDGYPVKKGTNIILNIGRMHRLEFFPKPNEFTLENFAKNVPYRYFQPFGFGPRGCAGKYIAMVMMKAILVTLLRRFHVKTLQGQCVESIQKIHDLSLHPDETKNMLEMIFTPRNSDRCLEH
# Chain of Estrogen receptor (Homo sapiens) (P03372 whole entry, looked up): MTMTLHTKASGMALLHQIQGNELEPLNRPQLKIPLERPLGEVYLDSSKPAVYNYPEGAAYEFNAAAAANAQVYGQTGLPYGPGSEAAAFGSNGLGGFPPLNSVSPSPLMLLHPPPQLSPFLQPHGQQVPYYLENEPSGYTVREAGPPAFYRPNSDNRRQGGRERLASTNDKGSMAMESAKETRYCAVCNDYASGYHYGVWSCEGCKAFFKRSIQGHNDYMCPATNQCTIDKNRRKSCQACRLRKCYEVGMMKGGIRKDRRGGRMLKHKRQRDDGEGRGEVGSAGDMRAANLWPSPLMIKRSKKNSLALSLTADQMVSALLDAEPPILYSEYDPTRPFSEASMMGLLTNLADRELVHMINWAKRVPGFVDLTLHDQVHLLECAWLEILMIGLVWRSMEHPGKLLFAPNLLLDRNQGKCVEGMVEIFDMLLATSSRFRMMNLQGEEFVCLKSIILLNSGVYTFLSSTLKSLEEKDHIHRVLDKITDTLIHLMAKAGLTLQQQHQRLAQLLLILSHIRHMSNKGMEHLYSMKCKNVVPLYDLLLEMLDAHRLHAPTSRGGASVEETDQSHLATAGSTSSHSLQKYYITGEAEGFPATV
SMILES,Potency [1],Potency [2],Potency (Aromatase (Homo sapiens)),Potency [3],Potency [4],Potency [5],Potency [6],Potency [7],Potency [8],Potency [9]
CC[C@@H](C(=O)[C@@H](C)[C@@H](O)[C@H](C)[C@@H]1O[C@@H]([C@@H](CC)C(=O)O)CC[C@@H]1C)[C@H]1O[C@]2(C=C[C@@H](O)[C@]3(CC[C@@](C)([C@H]4CC[C@](O)(CC)[C@H](C)O4)O3)O2)[C@H](C)C[C@@H]1C,0.668 µM (active),0.668 µM (active),inactive,–,–,–,–,–,–,–
CC(=O)c1ccc2c(c1)N(CCCN1CCN(CCO)CC1)c1ccccc1S2,13.3 µM (active),13.3 µM (active),–,inactive,inactive,–,–,–,–,–
CC(C)(C)NC[C@H](O)COc1ccccc1C1CCCC1,9.02 µM (active),12.7 µM (active),inactive,inactive,inactive,inactive,inactive,–,–,–
CCN(CC)CCOc1ccc(-c2nc3cc(Cl)ccc3s2)cc1,8.41 µM (active),6.68 µM (active),inactive,inactive,–,inactive,–,inactive,–,–
CC(CN1c2ccccc2Sc2ccc(S(=O)(=O)N(C)C)cc21)N(C)C (centres undefined),11.9 µM (active),13.3 µM (active),–,inactive,inactive,inactive,inactive,inactive,–,–
CCCC1([C@H](O)C/C=C/[C@H]2[C@H](O)CC(=O)[C@@H]2CCCCCCC(=O)OC)CCC1,29.8 µM (active),26.6 µM (active),–,inactive,inactive,–,inactive,inactive,–,–
CCCCCCOc1ccc(C(=N)N(CCCC)CCCC)c2ccccc12,5.31 µM (active),5.31 µM (active),13.3 µM (active),9.52 µM (active),–,–,–,33.5 µM (active),–,–
CCCCCCCC(=O)CC[C@@H]1[C@@H](C/C=C\CCCC(=O)OC(C)C)[C@@H](O)C[C@H]1O,21.1 µM (active),16.8 µM (active),–,26.8 µM (active),inactive,inactive,inactive,inactive,–,–
N#Cc1ccc2c(c1)N(CCCN1CCC(O)CC1)c1ccccc1S2,9.44 µM (active),21.1 µM (active),inactive,inactive,inactive,inactive,inactive,inactive,–,–
COc1ccc2c(c1)OC(C)(C)C(c1ccccc1)C2c1ccc(OCCN2CCCC2)cc1 (centres undefined),10.6 µM (active),9.44 µM (active),–,–,inactive,–,inactive,inactive,–,–
COc1ccc(C2NC(=S)N3C(c4ccc(OC)c(OC)c4)NC(=S)N23)cc1OC (centres undefined),0.188 µM (active),0.0841 µM (active),0.168 µM (active),inactive,–,inactive,inactive,inactive,–,–
C/C=C1\NC(=O)[C@H]2CSSCC/C=C/[C@H](CC(=O)N[C@H](C(C)C)C(=O)N2)OC(=O)C(C(C)C)NC1=O (some centres undefined),0.0119 µM (active),0.0168 µM (active),0.0094 µM (active),6.74 µM (active),0.0531 µM (active),15.1 µM [inconclusive] (active),–,–,–,–
CC[C@@H](C(=O)O)[C@@H]1O[C@@H]([C@@H](C)[C@H](O)[C@H](C)C(=O)[C@H](CC)[C@H]2O[C@]3(C=C[C@@H](O)[C@]4(CC[C@@](C)([C@H]5CC[C@](O)(CC)[C@H](C)O5)O4)O3)[C@H](C)C[C@@H]2C)[C@@H](C)C[C@@H]1C,0.15 µM (active),0.0944 µM (active),inactive,0.151 µM (active),–,inactive,–,6.68 µM (active),–,–
OCCN1CCN(CC/C=C2/c3ccccc3Sc3ccc(Cl)cc32)CC1,10.1 µM (active),11.4 µM (active),inactive,inactive,–,–,–,inactive,–,–
CCN(CC)c1ccc(C(=C2C=CC(=[N+](CC)CC)C=C2)c2ccccc2)cc1,0.335 µM (active),0.335 µM (active),3.35 µM (active),4.77 µM (active),5.96 µM (active),–,–,–,–,–
CC[C@]1(O)CC2CN(CCc3c([nH]c4ccccc34)[C@@](C(=O)OC)(c3cc4c(cc3OC)N(C)[C@H]3[C@@](O)(C(N)=O)[C@H](O)[C@]5(CC)C=CCN6CC[C@]43[C@@H]65)C2)C1 (some centres undefined),0.335 µM (active),0.168 µM (active),inactive,–,0.15 µM (active),–,inactive,–,–,–
CC(C(=O)O)c1ccc(C2CCCCC2)c2ccccc12 (centres undefined),inactive,–,–,inactive,inactive,inactive,inactive,inactive,inactive,inactive
CCc1ccc2c(c1)N(CC(C)CN(C)C)c1ccccc1S2 (centres undefined),11.9 µM (active),11.9 µM (active),–,inactive,inactive,inactive,inactive,inactive,–,–
CN=C1C=CC(=C(c2ccc(N(C)C)cc2)c2ccc(N(C)C)cc2)C=C1,3.35 µM (active),2.37 µM (active),1.33 µM (active),9.52 µM (active),–,–,–,11.9 µM (active),–,–
CCNC(=O)[C@@H]1CCCN1C(=O)[C@H](CCCN=C(N)N)NC(=O)[C@H](CC(C)C)NC(=O)[C@@H](Cc1c[nH]c2ccccc12)NC(=O)[C@H](Cc1ccc(O)cc1)NC(=O)[C@H](CO)NC(=O)[C@H](Cc1c[nH]c2ccccc12)NC(=O)[C@H](Cc1cnc[nH]1)NC(=O)[C@@H]1CCC(=O)N1,1.5 µM (active),1.33 µM (active),13.3 µM (active),10.7 µM (active),–,–,–,10.6 µM (active),–,–
C=C1C(=C/C=C2\CCC[C@]3(C)[C@@H]([C@H](C)CCCC(C)(C)O)CC[C@@H]23)C[C@@H](O)C[C@@H]1O,23.7 µM (active),13.3 µM (active),inactive,23.9 µM (active),29.8 µM (active),inactive,–,2.37 µM (active),–,–
O=[N+]([O-])c1c(Cl)cccc1-c1c[nH]cc1Cl,29.8 µM (active),26.6 µM (active),–,–,–,4.77 µM [inconclusive] (active),–,–,–,–
COc1cc(-c2ccc(-[n+]3nc(-c4ccccc4)nn3-c3ccc([N+](=O)[O-])cc3)c(OC)c2)ccc1-[n+]1nc(-c2ccccc2)nn1-c1ccc([N+](=O)[O-])cc1,26.6 µM (active),29.8 µM (active),26.6 µM (active),4.25 µM (active),–,–,–,–,–,–
CN1CCC(CN2c3ccccc3Sc3ccccc32)C1 (centres undefined),10.6 µM (active),11.9 µM (active),inactive,inactive,inactive,inactive,inactive,inactive,–,–
